# Whole data set: some 110,000 compounds, median “z-score” near -0.1, cut for the highest 2% near 2. What follows is part of a selection rich in the highest values, with near analogues and random picks from the rest. Active and inactive are the calls of the source.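 The calls were made as follows: active = z-score in the third read window above 3 or below -3; inactive = the rest.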
# Biological target: Metabotropic glutamate receptor 8 (Rattus norvegicus) (UniProt P70579)
# Test: rat mGluR8 modulators via GIRK flux, primary screen, cell-based, thallium flux, HTS (AID 488969)
# Settings: HEK293 rat mGluR8, GIRK (G protein-gated inwardly rectifying potassium channel) thallium flux, FluoZin2; at 10 µM; stronger effect = higher value; submaximal glutamate (EC20) added with thallium
# Metabotropic glutamate receptor 8 (Rattus norvegicus), sequence (P70579 whole entry, looked up): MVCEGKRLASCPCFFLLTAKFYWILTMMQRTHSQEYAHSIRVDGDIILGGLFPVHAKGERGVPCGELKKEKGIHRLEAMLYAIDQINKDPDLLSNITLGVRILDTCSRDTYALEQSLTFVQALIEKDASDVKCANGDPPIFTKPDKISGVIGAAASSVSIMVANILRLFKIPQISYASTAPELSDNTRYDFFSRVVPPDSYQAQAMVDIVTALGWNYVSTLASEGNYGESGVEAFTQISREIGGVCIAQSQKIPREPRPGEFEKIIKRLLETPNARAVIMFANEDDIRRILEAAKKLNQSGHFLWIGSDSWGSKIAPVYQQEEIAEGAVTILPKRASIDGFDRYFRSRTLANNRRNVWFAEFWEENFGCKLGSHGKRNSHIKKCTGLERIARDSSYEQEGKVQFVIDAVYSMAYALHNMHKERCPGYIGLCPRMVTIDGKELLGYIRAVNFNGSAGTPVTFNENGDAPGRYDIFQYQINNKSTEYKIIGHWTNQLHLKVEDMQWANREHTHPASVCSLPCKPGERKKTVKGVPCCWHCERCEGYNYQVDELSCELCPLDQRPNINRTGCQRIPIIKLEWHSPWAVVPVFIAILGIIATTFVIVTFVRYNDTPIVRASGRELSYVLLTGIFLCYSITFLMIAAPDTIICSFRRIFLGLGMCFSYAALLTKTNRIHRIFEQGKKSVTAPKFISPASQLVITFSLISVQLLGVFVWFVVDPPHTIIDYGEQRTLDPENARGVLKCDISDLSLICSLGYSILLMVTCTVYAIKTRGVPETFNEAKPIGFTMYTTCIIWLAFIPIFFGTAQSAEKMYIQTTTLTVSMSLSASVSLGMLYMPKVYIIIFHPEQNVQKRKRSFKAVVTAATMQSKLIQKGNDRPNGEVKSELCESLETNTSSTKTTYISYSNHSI
row,SMILES,z-score
1,Cc1cccc(C)c1Nc1c(-c2ccsc2)nc2ncccn12,-0.464
2,CCn1cc(S(=O)(=O)CC(=O)Nc2cc(C)ccc2C)c2ccccc21,2.61
3,O=C(NCC(=O)N(Cc1ccco1)C(C(=O)NC1CCCCC1)c1cccnc1)c1ccco1 (centres undefined),0.556
4,O=C(CCn1c(=O)oc2ccccc21)N(Cc1ccccc1)c1ccccn1,0.207
5,COc1ccc(CC(=O)NNC(=S)Nc2ccccc2)cc1Br,0.376
6,COc1cc2[nH]c(=S)n(CCCN3CCOCC3)c(=O)c2cc1OC,0.0597
7,O=C(NNC(=S)NC1CCCCC1)c1cccc(S(=O)(=O)Nc2ccccc2Cl)c1,-0.537
8,O=C(C[n+]1cc(-c2ccccc2)n2c1CCC2)OCc1ccccc1,5.17 (active)
9,OCCn1c(SC2CCCCC2)nc2ccccc21,0.162
10,COc1nc(NCc2ccco2)nc(NC2CCCCC2)n1,-0.224
11,O=c1[nH]c(SCCOc2ccccc2)nc2ccccc12,-0.359
12,OCCCc1nc2n(n1)C(c1cccs1)C=C(c1ccc(Br)cc1)N2 (centres undefined),5.08 (active)
13,Cc1cccc(-n2c(C)nc3c(cnn3-c3ccc(F)cc3)c2=O)c1,1.02
14,COC(=O)c1sccc1NC(=O)CSc1ccccc1NS(=O)(=O)c1ccc(Br)cc1,2.31
15,CCC(=C(c1ccc(OC)cc1)c1ccc(OC)cc1)c1cn(CC(O)CN2CCN(C)CC2)c2ccccc12 (centres undefined),2.63
16,CCOC(=O)c1c(C)[nH]c(C(=O)COC(=O)/C=C/c2ccc3c(c2)OCO3)c1C,0.00271
17,COC(=O)Nc1snnc1C,-0.189
18,COc1ccc(OCC(=O)NNC(=O)C(=O)Nc2ccc(C)cc2)cc1,2.73
19,CC(C)(C)NC(=O)/C(=C/c1ccco1)c1ccccc1,-0.0597
20,Cc1nc2ccccn2c1C(=O)NN=C1C2CC3CC(C2)CC1C3,-0.259
21,O=C(Cc1ccccc1)N/N=C/c1ccc(OCC(=O)Nc2ccccc2)cc1,-0.147
22,c1ccc(Cc2nnc(-c3ccccc3)o2)cc1,10.4 (active)
23,Cc1nnc(NC(=O)CCC(=O)NCc2cccs2)s1,-0.0957

row,SMILES,z-score
1,O=C(Nc1cc(C(F)(F)F)ccc1F)C1CCC1,0.411
2,Cc1ccc(-c2cc(-c3cccs3)[nH]n2)c(O)c1,2.77
3,CN(C(=O)CSc1nc2ccccc2n1CCc1ccccc1)C1CCS(=O)(=O)C1 (centres undefined),0.483
4,CC(Oc1ccc2ccccc2c1)C(=O)NNC(=S)NC(=O)c1ccco1 (centres undefined),4.46 (active)
5,CCc1ccc(S(=O)(=O)N(C(=O)c2ccncc2)c2ccc(OC(=O)c3ccncc3)cc2)cc1,-0.659
6,CCCSc1nnc(Nc2ccccc2C)s1,4.96 (active)
7,CCOC(=O)N1CCN(Cc2nc(N)nc(Nc3ccc(OCC)cc3)n2)CC1,-0.27
8,O=C(NC(=S)Nc1ccc(N2CCOCC2)cc1)c1ccc(Cl)cc1,0.272
9,O=C1CN(c2ccccc2Cl)C(=O)CN1c1ccccc1Cl,0.348
10,COc1ccc(C(=O)NC(=S)NNC(=O)Cc2cccs2)cc1,0.741
11,COc1cc(SC#N)ccc1N=Cc1c(C)[nH]n(-c2ccc(C)cc2C)c1=O,-0.204
12,CNc1nc(Cl)nc(NC(C)(C)C)n1,7.77 (active)
13,Cc1oc(C(C)(C)C)cc1C(=O)Nc1cccc(C(=O)O)c1,-2.4
14,O=C(O)CN=C(NS(=O)(=O)c1ccc(Cl)cc1)c1ccccc1,0.274
15,c1ccc(CN2CCOCC2)cc1,0.378
16,CC(C)Cn1c(N)c(C(=O)CSc2nnnn2C)c(=O)n(C)c1=O,-0.302
17,CCCCNC(=S)N=Nc1c(O)n(Cc2ccccc2)c2ccccc12,3.24 (active)
18,O=c1oc2ccccc2cc1-c1csc(NN=C2CCCC2)n1,-0.3
19,O=C(NC(=S)N1CCN(Cc2ccc3c(c2)OCO3)CC1)c1cccc(Br)c1,9.35 (active)
20,CCOc1ccc(OC(=O)NC(c2ccccc2)C(Cl)(Cl)Cl)cc1 (centres undefined),-0.048
21,Cc1cccc(NC(=O)CSc2nc3ccc(NC(=O)CSc4nnnn4-c4ccccc4)cc3s2)c1C,0.181
22,COC(=O)c1ccccc1NC(=O)CN(c1ccccc1)S(=O)(=O)N(C)C,-1.07
23,Cc1c(NC(=O)C(=O)/C=C(\O)c2ccc(Br)cc2)c(=O)n(-c2ccccc2)n1C,-0.237

row,SMILES,z-score
1,COc1ccc(NC(=O)CSc2nnc(Cc3cccn3C)n2-c2ccc(F)cc2)cc1OC,-0.626
2,Cc1csc(=NC(=O)c2ccccc2)n1Cc1ccco1,-0.784
3,Cc1ccc(S(=O)(=O)Cc2ccc(C(=O)NCc3ccc4c(c3)OCO4)o2)cc1,-0.326
4,Cc1onc(-c2ccccc2)c1C(=O)Nc1cccc2nsnc12,-0.396
5,CC(=O)N(Cc1ccc(F)cc1)C1=C(NCc2ccccc2)C(=O)c2ccccc2C1=O,2.03
6,CSc1ccccc1NC(=O)C1CC(c2ccccc2O)=NO1 (centres undefined),-0.288
7,N/C(=N\OC(=O)CCc1ccccc1)c1ccc(Br)cc1,0.12
8,CCc1ccc2[nH]c(O)c(N=Nc3nc(-c4ccccc4)cs3)c2c1,2.89
9,CC(C)(C)C(=O)Nc1ccc(-c2cn3ccsc3n2)cc1,-1.44
10,Cc1nn(-c2ccc3nnc(Br)n3n2)c(C)c1Br,-0.48
11,S=c1sc(SCCOc2ccccc2)nn1-c1ccccc1,-0.317
12,c1ccc(COc2ccc(Nc3ncnc4nc[nH]c34)cc2)cc1,0.0418
13,CCOC(=O)c1ccc(Oc2nc(NC)nc(OC)n2)cc1,-0.524
14,CCc1nc(NCCCCCO)c2nnn(Cc3ccccc3F)c2n1,-0.538
15,COc1ccc(-c2nnn(CC(=O)N(C3CCCCC3)C(C)C(=O)NC3CCCC3)n2)cc1OC (centres undefined),1.3
16,CCC(C(=O)Nc1nc(C)cs1)c1ccccc1 (centres undefined),-0.691
17,O=C(NC1CCCCC1)C(c1ccc2ncccc2c1)N(Cc1ccc2c(c1)OCO2)C(=O)c1cccs1 (centres undefined),0.00177
18,O=C(Nc1cccc2ccccc12)c1ccccc1NS(=O)(=O)c1cccc2cccnc12,-0.0553
19,CN(CCC#N)C(=O)COC(=O)c1ccc(Cl)c(S(N)(=O)=O)c1,0.0421
20,COc1nc(N/N=C/c2cc3c(cc2Br)OCO3)nc(N2CCOCC2)n1,-0.297
21,Cc1ccc(S(=O)(=O)Nc2cc(C(F)(F)F)ccc2N2CCOCC2)cc1,0.266
22,O=C(COc1ccccc1Cl)NC(=O)NC1CCCC1,0.502
23,COc1ccc(OCC(=O)N2CCN(c3nnc(-c4ccccc4)c4ccccc34)CC2)cc1,0.267

row,SMILES,z-score
1,CCC(=O)c1ccc(N2CCCC2)c(F)c1,0.0378
2,CCCC(=O)Nc1nc2ccc(S(N)(=O)=O)cc2s1,-0.295
3,CCCn1nc(C(=O)OCC(=O)c2ccc3c(c2)NC(=O)CO3)c2ccccc2c1=O,-1.71
4,COc1ccc(NC2=Nc3cccc4cccc2c34)cc1OC,4.9 (active)
5,COc1ccc(OCCCN2CCCCCC2)cc1,8.02 (active)
6,Cc1cccc(C)c1NC(=O)C(NC(=O)c1ccccn1)c1ccc([N+](=O)[O-])cc1 (centres undefined),2.97
7,O=C(Nc1ccc(N2CCCC2)c(S(=O)(=O)Nc2cccc(C(F)(F)F)c2)c1)c1cccs1,-0.233
8,CCOc1ccc(-n2c(SCc3nc(-c4ccc(C)cc4)no3)nnc2-c2ccncc2)cc1,-0.127
9,CCc1cc(C(c2ccc(OC)c(OC)c2)N2CCOCC2)c(NC(=O)c2ccccc2)s1 (centres undefined),-0.47
10,CC(C)=C1SC(N2CCN(c3cccc(C(F)(F)F)c3)CC2)=NC1=O,-0.205
11,CC1=C(C(=O)OCC2CCCO2)C(c2ccc(C)o2)C2=C(CC(c3ccc(N(C)C)cc3)CC2=O)N1 (centres undefined),-0.22
12,Cc1ccnc(NC(=S)NC(=O)/C=C/c2ccccc2)c1,-0.0726
13,COc1ccc(-c2noc(-c3ccc(Cl)cc3[N+](=O)[O-])n2)cc1OC,-0.0457
14,Cc1ccc2c(c1)C(c1ccccc1)N(C(=O)C(C)C)CC(=O)N2 (centres undefined),-0.0998
15,CCCC(=O)NC(=S)Nc1ccccc1C(=O)OC,0.0764
16,CCOC(=O)C1CCCN(C(=O)c2cccs2)C1 (centres undefined),-0.161
17,O=c1c2c3c(sc2nc2n1CCCC2)CCCC3,-0.196
18,O=C(/N=C1/c2ccccc2CN1c1ccccc1)Nc1ccccc1,-0.236
19,COc1ccc(-c2noc(-c3cc(C)cc(C)c3)n2)cc1OC,0.138
20,C=CCn1c(SCC(=O)Nc2sccc2C(N)=O)nc2ccccc2c1=O,-0.59
21,CCC(CC)c1nnc(NC(=O)c2cc(-c3ccccc3)nc3ccccc23)s1,-0.847
22,Cc1nn(-c2ccccc2)c(C)c1/C=N/NC(=O)CSc1nnc(-c2ccccc2)n1-c1ccc(Cl)cc1,0.0544
23,COc1ccccc1NC(=O)c1ccc(S(=O)(=O)N2CCCC2)cc1,3.99 (active)

row,SMILES,z-score
1,CCCOC(=O)c1ccc(NC(=O)c2ccc(Br)o2)cc1,-0.692
2,CC1(C)COC(c2cc([N+](=O)[O-])ccc2Cl)=N1,-0.41
3,Cc1cc(C)c2c(c1)/C(=N/NC(=S)Nc1ccc(F)cc1)CCC2,2.6
4,COc1ccc(NCC(=O)Nc2ccccc2C#N)cc1Cl,-0.204
5,CN1CCN(CC(=O)N2c3ccccc3C(C)(c3ccc(Cl)cc3)CC2(C)C)CC1 (centres undefined),3.21 (active)
6,O=C(COc1cccc2cccnc12)N1CCc2ccccc2C1,0.452
7,Cc1ccc(C(=O)CC(=O)c2cccc(F)c2)c(O)c1,8.38 (active)
8,NNc1nnc(-c2ccccc2)c(-c2ccccc2)n1,-0.209
9,Cc1cccc(C)c1NC(=O)C(NC(=O)c1ccccn1)c1ccccc1[N+](=O)[O-] (centres undefined),0.95
10,CCN(CC)S(=O)(=O)c1ccc(N2CCOCC2)c(NS(=O)(=O)c2ccc(C)cc2)c1,-0.152
11,CCC(CC)C(=O)Nc1ccc(Nc2ccccc2)cc1,-0.165
12,Cc1ccc(C(=O)NC(=S)NNC(=O)c2ccccc2[N+](=O)[O-])cc1,0.414
13,CON(c1nc(N(C)C)nc(N(C)C)n1)S(=O)(=O)c1ccccc1Cl,-0.678
14,CCN1CCN(C(CNC(=O)c2ccc3c(c2)OCO3)c2cccnc2)CC1 (centres undefined),-0.319
15,c1ccc(CSc2ncnc3c2cnn3Cc2ccccc2)cc1,-0.473
16,O=C(CCNc1cc(Cl)cc(Cl)c1)c1cccs1,0.0113
17,CCn1c(=O)n(CC)c2cc(S(N)(=O)=O)c(C)cc21,0.381
18,O=C(O)c1ccc(NC(=S)NC2CCCCC2)cc1,0.13
19,CCCOC(=O)c1ccc(OCC(O)CN2C(=O)NC(C)(C)C2=O)cc1 (centres undefined),0.307
20,CC(C)NS(=O)(=O)c1ccc(OCC(=O)Nc2ccc3c(c2)OCO3)c(Cl)c1,3.09 (active)
21,CCN1C(=O)C2C(C1=O)N1C(c3ccccc3)C3C(=O)N(CC)C(=O)C3N1C2c1ccccc1 (centres undefined),0.0538
22,CCOC(=O)c1c(CN(CC)CC)oc2cc(Br)c(O)cc12,-1.27

# — PubChem BioAssay AID488969 (Vanderbilt High Throughput Screening Facility, 2010)
